Inconclusive results are not listed. Where a call stands in place of a potency, no number is given. Calls of active or inactive are those of the source. Calls follow the shape of the full dose curve.
Assay: qHTS assay for small molecules that induce genotoxicity in human embryonic kidney cells expressing luciferase-tagged ATAD5 - cell viability (AID 651634); also: nearly all actives have a fitted effect of over 25% in size
Settings: HEK293T ATAD5-luc cells viability, CellTiter-Fluor, 15.5 h; series mostly up to 83.3 µM
Outline: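 Quantitative high-throughput format. HEK293T cells expressing ATAD5 fused to luciferase were plated at 2,000 cells/well and treated 15.5 hr with compound versus DMSO. Viability was determined by fluorescent live-cell protease substrate, 30 min at 37C.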

Structure (SMILES)	Potency
COC1=C(OC)C(=O)C(C/C=C(\C)CC/C=C(\C)CC/C=C(\C)CC/C=C(\C)CC/C=C(\C)CC/C=C(\C)CC/C=C(\C)CC/C=C(\C)CC/C=C(\C)CCC=C(C)C)=C(C)C1=O	inactive
COC(=O)C(CN)c1c[nH]c2ccc(OC)cc12 (configuration not stated)	inactive
CC(C)CCC[C@@H](C)[C@H]1CC[C@H]2[C@@H]3CC=C4C[C@@H](O)CC[C@]4(C)[C@H]3CC[C@]12C	inactive
C=N[C@@H](C(=O)N[C@@H]1C(=O)N2[C@@H]1SC(C)(C)[C@@H]2C(=O)O)c1ccccc1	inactive
Cc1c(O)c(=O)ccn1C	inactive
CCOC(=O)COc1ccc2c(=O)cc(-c3ccccc3)oc2c1	inactive
O=C1[O][Bi][O]c2ccccc21	inactive
O=P(O)(O)CP(=O)(O)O	inactive
CC12CCC(C1)C(C)(C)C2=O (configuration not stated)	inactive
CC(=O)Nc1ccc(OC(C)=O)cc1	inactive
CCN(CC)CCOC[C@H]1O[C@@H](O)[C@H](OCCN(CC)CC)[C@@H](O)[C@@H]1O	inactive
OCC1(CO)COC(C(Cl)(Cl)Cl)OC1	inactive
C=C1[C@H](CO)[C@@H](O)C[C@@H]1n1cnc2c(=O)[nH]c(N)nc21	inactive
O=S(=O)(O)CC(S)CS (configuration not stated)	inactive
COc1ccc(/C=N/NC(=O)c2ccncc2)c(C(=O)O)c1OC	inactive
CCCCCCCCCCCCCCCCCCOCC(COP(=O)([O-])OCC[N+](C)(C)C)OC (configuration not stated)	inactive
NC(=O)CC[C@@H]1NC(=O)[C@H](Cc2ccccc2)NC(=O)[C@H](Cc2ccc(O)cc2)NC(=O)[C@@H](N)CSSC[C@@H](C(=O)N2CCC[C@H]2C(=O)N[C@@H](CCCN=C(N)N)C(=O)NCC(N)=O)NC(=O)[C@H](CC(N)=O)NC1=O	inactive
CCC[C@@H]1C[C@@H](C(=O)N[C@@H]([C@H]2O[C@H](SC)[C@H](OP(=O)(O)O)[C@@H](O)[C@H]2O)[C@H](C)Cl)N(C)C1	inactive
C[C@H](NCCc1ccc(O)cc1)[C@H](O)c1ccc(O)cc1	inactive

Structure (SMILES)	Potency
CC(C)(COP(=O)(O)OP(=O)(O)OC[C@H]1O[C@@H](n2cnc3c(N)ncnc32)[C@H](O)[C@@H]1OP(=O)(O)O)C(O)C(=O)NCCC(=O)NCCS (some centres not stated)	inactive
CC(CNC(=O)c1cccnc1)NC(=O)c1cccnc1 (configuration not stated)	inactive
O=C(O)c1cc(O)c2c(c1)[C@H]([C@H]1c3cc(C(=O)O)cc(O)c3C(=O)c3c(O[C@@H]4O[C@H](CO)[C@@H](O)[C@H](O)[C@H]4O)cccc31)c1cccc(O[C@@H]3O[C@H](CO)[C@@H](O)[C@H](O)[C@H]3O)c1C2=O	inactive
C=CCN1C(=O)C(CC(C)C)NC1=S (configuration not stated)	inactive
C[C@H](O)CN(C)C	inactive
CNC(=O)OCc1cccc(COC(=O)NC)n1	inactive
NC(=O)[C@H]1O[C@@H](O)[C@H](O)[C@@H](O)[C@@H]1O	inactive
O=P(O)(O)C(O)(Cn1ccnc1)P(=O)(O)O	inactive
NC(=O)[C@@H]1C[C@]2(NC(=O)NC2=O)c2cc(F)ccc2O1	inactive
COc1ccc([C@@H]2CC(=O)c3c(O)cc(O[C@@H]4O[C@H](CO[C@@H]5O[C@@H](C)[C@H](O)[C@@H](O)[C@H]5O)[C@@H](O)[C@H](O)[C@H]4O)cc3O2)cc1O	inactive
CC[C@H]1OC(=O)C[C@@H](O)[C@H](C)[C@@H](O[C@@H]2O[C@H](C)[C@@H](O[C@H]3C[C@@](C)(O)[C@@H](O)[C@H](C)O3)[C@H](N(C)C)[C@H]2O)[C@@H](CC=O)C[C@@H](C)C(=O)/C=C/C(C)=C/[C@@H]1CO[C@@H]1O[C@H](C)[C@@H](O)[C@@H](OC)[C@H]1OC	inactive
NC(=O)C1c2ccccc2CCc2ccccc21	inactive
CC(C)=CCC/C(C)=C/CC/C(C)=C/CC/C(C)=C/CC1=C(C)C(=O)c2ccccc2C1=O	inactive
COc1cc2c(c(OC)c1OC)-c1c(cc3c(c1OC)OCO3)C[C@@H](C)[C@](C)(O)C2	inactive
O=C1CCC(c2ccccc2)(C2CCN(Cc3ccccc3)CC2)C(=O)N1 (configuration not stated)	inactive
O=C(Cn1cnnn1)N[C@@H]1C(=O)N2C(C(=O)O)=C(CSc3nncs3)CS[C@H]12	inactive
CN[C@H](CC(C)C)C(=O)N[C@H]1C(=O)N[C@@H](CC(N)=O)C(=O)N[C@H]2C(=O)N[C@H]3C(=O)N[C@H](C(=O)N[C@@H](C(=O)O)c4cc(O)cc(O)c4-c4cc3ccc4O)[C@H](O)c3ccc(c(Cl)c3)Oc3cc2cc(c3O[C@@H]2O[C@H](CO)[C@@H](O)[C@H](O)[C@H]2O[C@H]2C[C@](C)(N)C(O)[C@H](C)O2)Oc2ccc(cc2Cl)[C@H]1O (some centres not stated)	inactive
CC[C@H]1OC(=O)[C@H](C)C(=O)[C@H](C)[C@@H](O[C@@H]2O[C@H](C)C[C@H](N(C)C)[C@H]2O)[C@](C)(OC)C[C@@H](C)C(=O)[C@H](C)[C@H]2N(CCCCn3cnc(-c4cccnc4)c3)C(=O)O[C@]12C	inactive
